For 47 compounds, inhibition results are on record in PubChem BioAssay AID1220 (Sanford-Burnham Center for Chemical Genomics, 2008).

SMILES strings stand for the structures. About 1,300 (0.68%) of roughly 190,000 compounds were called active. No stated cut-off is given here; in the data, active means inhibition above about 50%; inactive means the rest. What follows is part of a selection rich in actives, with near analogues and random picks from the rest.

Sequence of Mannose-6-phosphate isomerase (Homo sapiens) (P34949 whole entry, looked up): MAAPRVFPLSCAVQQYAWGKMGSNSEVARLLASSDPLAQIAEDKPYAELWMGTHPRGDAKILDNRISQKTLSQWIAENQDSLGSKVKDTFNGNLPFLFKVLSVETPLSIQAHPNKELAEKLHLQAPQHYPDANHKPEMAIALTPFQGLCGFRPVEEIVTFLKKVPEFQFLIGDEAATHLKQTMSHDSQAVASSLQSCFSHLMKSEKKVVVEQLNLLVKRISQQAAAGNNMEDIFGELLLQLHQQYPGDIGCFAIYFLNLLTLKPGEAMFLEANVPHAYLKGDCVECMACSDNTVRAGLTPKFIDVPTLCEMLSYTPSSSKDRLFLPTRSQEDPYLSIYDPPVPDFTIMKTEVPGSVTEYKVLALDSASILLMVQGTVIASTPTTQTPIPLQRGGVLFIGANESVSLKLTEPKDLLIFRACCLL

The assay has as its target Mannose-6-phosphate isomerase (Homo sapiens) (UniProt P34949). The experiment in a line: MPI inhibition at elevated mannose 6-phosphate – biochemical, fluorescence intensity, high mannose 6-phosphate, primary screen (AID 1220). The following applies: recombinant PMI enzyme, coupled fluorescence intensity; at 20 µM; stronger effect = higher value.
As for `COc1cc2c(cc1OC)-c1c(OC)c(OC)cc3c1C(C2)N(C)CC3` (configuration not stated), the inhibition (as a rule, the relative decrease from the control value, in per cent) was 39.3% (inactive).

Take `O=C(NC[P+](=O)O)OCc1ccccc1`: the inhibition was -7% (inactive).

In the case of `CCN1CCN(c2cc(N3CCCC3)c([N+](=O)[O-])cc2F)CC1`, the inhibition is 25.4% (inactive).

As to `CC(=O)NC1CC2CCCC(C1)N2` (configuration not stated), the inhibition was -5.2% (inactive).

Regarding `C(#CCN1CCOCC1)COC/C=C/c1ccccc1`, the inhibition was -8.9% (inactive).

Consider `CNC(=O)Oc1cccc(-c2cn3cc(OC(=O)NC)ccc3n2)c1`, for which the inhibition is 54.4% (active).

Turning to `O=C(c1cc(-c2ccccc2)on1)N1CCC2(CC1)OCCO2`, the inhibition was -0.7% (inactive).

Take `COc1ccc(C(C)=O)cc1CC(C(=O)c1ccc(C)cc1)N(C)C` (configuration not stated): the inhibition was 4.6% (inactive).

For the compound `c1cncc(C2CCCCN2Cc2ccc3c(c2)OCO3)c1` (configuration not stated), the inhibition is 4.9% (inactive).

With `CCOCCCn1c(N)c(C(=O)Nc2sc3c(c2C(=O)OC)CCCC3)c2nc3ccccc3nc21`, the inhibition is 62.1% (active).

`O=[N+]([O-])c1ccc(C2C3C(c4ccccc4)=NC4(CCCC4)N32)cc1` (configuration not stated): the inhibition was 9.1% (inactive).

Take `COc1cc(/C=C2/C(=O)NC(=O)N(c3ccccc3)C2=O)ccc1O`: the inhibition is 1.2% (inactive).

Take `CN1C(=O)N(C)C(=O)C2(Sc3ccccc3C2=O)C1=O`: the inhibition was -1.5% (inactive).

In the case of `CN(C)c1ccc(C=C(C#N)C#N)cc1`, the inhibition is -8.3% (inactive).

For the compound `Cc1ccnc(-n2c(-c3ccccc3)nc3ccccc3c2=O)c1`, the inhibition is 15.9% (inactive).

As to `CC(C)CCn1c(N)c(C(=O)NCc2cccs2)c2nc3ccccc3nc21`, the inhibition was 59.5% (active).

In the case of `COc1ccc(OC)c(N2Cc3ccccc3C2=N)c1`, the inhibition is -9.9% (inactive).

For the compound `CN1CCN(c2ccc(S(=O)(=O)C(F)(F)F)cc2[N+](=O)[O-])CC1`, the inhibition was -6.1% (inactive).

Consider `COc1cc(CN2CCCC(C(=O)c3sccc3C)C2)cc(Cl)c1O` (configuration not stated), for which the inhibition was 14% (inactive).

As for `O=C(CSc1ccccc1)N1CCC2(CC1)OCCO2`, the inhibition is 14.1% (inactive).

Turning to `CN(C)[C@@H]1C(=O)C(C(N)=O)=C(O)[C@@]2(O)C(=O)C3=C(O)c4c(O)ccc(Cl)c4[C@@](C)(O)C3C[C@@H]12` (some centres not stated), the inhibition is 16.4% (inactive).

Take `CC(C)[C@H]1C(=O)N2CCC[C@H]2[C@]2(O)O[C@](NC(=O)[C@@H]3C=C4c5cccc6[nH]cc(c56)C[C@H]4N(C)C3)(C(C)C)C(=O)N12`: the inhibition is 0.6% (inactive).

For the compound `CC(C)CCNC(=O)c1c(N)n(Cc2ccc3c(c2)OCO3)c2nc3ccccc3nc12`, the inhibition is 41.6% (inactive).

Consider `Cc1cccc(C)c1NC(=O)c1cccn(Cc2ccc3c(c2)OC(F)(F)O3)c1=O`, for which the inhibition is 9.6% (inactive).

On to `O=C1CCCN1c1ccc(S(=O)(=O)O)cc1` (tested in a mixture with another compound), for which the inhibition was -11.1% (inactive).

`COc1ccc2c(CN3CC=C(c4ccccc4)CC3)cc(=O)oc2c1`: the inhibition is 14.2% (inactive).

In the case of `CCC(=O)N1CC(=O)Nc2ccc(Br)cc2C1c1ccccc1` (configuration not stated), the inhibition is 2.3% (inactive).

As for `Cc1ccc(O)c(CN2CCN(c3ccccc3)CC2)c1`, the inhibition is 4.3% (inactive).

Take `CN1CN=C(N[N+](=O)[O-])N(Cc2ccco2)C1`: the inhibition was -10.4% (inactive).

As to `CCN(CC)C(=O)c1ccc(N2C(=O)C3CC=C(Cl)CC3C2=O)cc1` (configuration not stated), the inhibition is -1.5% (inactive).

Take `CC(=O)c1ccc(OC(NC(=O)c2ccco2)C(Cl)(Cl)Cl)cc1` (configuration not stated): the inhibition is 7.7% (inactive).

In the case of `CC(C)C[C@H]1C(=O)N2CCCC2[C@]2(O)O[C@](NC(=O)[C@@H]3C=C4c5cccc6[nH]cc(c56)CC4N(C)C3)(C(C)C)C(=O)N12` (some centres not stated), the inhibition is 48.1% (inactive).

As to `COc1ccccc1NC1=NCCS1`, the inhibition is -1% (inactive).

As for `COc1cc(/C=N/NP(=S)(c2ccccc2)c2ccccc2)ccc1O`, the inhibition was 4.4% (inactive).

Turning to `O=C(N/N=C/c1c(O)n(CCc2ccccc2)c(=O)[nH]c1=O)c1ccncc1`, the inhibition was -28.2% (inactive).

Turning to `O=C(NC(C(Cl)Cl)N1CCOCC1)c1ccccc1` (configuration not stated), the inhibition is -6.2% (inactive).

As to `CCN1CCN(Cc2cc(OC)c(OC)cc2[N+](=O)[O-])CC1`, the inhibition is 59.2% (active).

Consider `CC(=NCCN1CCCCC1)c1c(O)n(-c2ccc(Cl)cc2)c(=O)[nH]c1=O`, for which the inhibition was 2.8% (inactive).

As to `O=C1C2CCN(CC2)C1Cc1ccc(OCc2ccccc2)cc1` (configuration not stated), the inhibition was 1.5% (inactive).

In the case of `CCN(CC)CCN=Cc1c(O)n(CCC2=CCCCC2)c(=O)[nH]c1=O`, the inhibition is 1.6% (inactive).

Take `CCOc1ccccc1-n1c(O)c(C=Nc2ccc(N(CC)CC)cc2)c(=O)[nH]c1=O`: the inhibition was 59.3% (active).

Consider `CC(C)OCCCNC(=O)c1c(N)n(Cc2cccs2)c2nc3ccccc3nc12`, for which the inhibition was 57.4% (active).

On to `CN1CCN(c2ccc(N)cc2)CC1`, for which the inhibition was 11.3% (inactive).

For the compound `CCC(=Nc1ccc(OC)cc1OC)c1c(O)n(C)c(=O)n(C)c1=O`, the inhibition was 53.9% (active).

Take `O=C(COC(=O)Cc1ccccc1)Nc1ccc(Cl)cn1`: the inhibition is -6.1% (inactive).

As for `CCCCNC(=O)c1c(N)n(CCCOC)c2nc3ccccc3nc12`, the inhibition was 40.9% (inactive).

`CC1CCN(S(=O)(=O)c2ccc(NN=C(C#N)C#N)cc2)CC1`: the inhibition was -24.1% (inactive).
